From paper PMC7819943, “Rice protein-binding microarrays: a tool to detect cis-acting elements near promoter regions in rice”
Over roughly 39,000 sequences, “fluorescence intensity (a.u.)” has its median near 4,300; the highest 2% begin near 39,000. The sample as a whole holds a higher share of the highest values than the screen did.

Molecular target: T1, OsSMF1 (Oryza sativa, UniProt Q6ZLB0 1-436)
T1 sequence: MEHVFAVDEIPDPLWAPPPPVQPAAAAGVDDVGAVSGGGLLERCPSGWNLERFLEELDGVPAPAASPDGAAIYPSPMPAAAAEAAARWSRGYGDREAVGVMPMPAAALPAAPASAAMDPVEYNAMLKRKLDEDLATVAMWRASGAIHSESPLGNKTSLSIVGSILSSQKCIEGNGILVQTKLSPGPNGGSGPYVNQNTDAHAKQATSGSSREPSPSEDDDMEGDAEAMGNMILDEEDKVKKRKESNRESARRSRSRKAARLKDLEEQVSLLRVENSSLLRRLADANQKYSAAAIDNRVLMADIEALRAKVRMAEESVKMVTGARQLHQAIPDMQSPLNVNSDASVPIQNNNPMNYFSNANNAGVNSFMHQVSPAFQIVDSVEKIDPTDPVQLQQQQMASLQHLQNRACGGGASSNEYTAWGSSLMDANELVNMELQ
Experiment: protein-binding microarray (RPBM); PBS, 2% BSA, 51.3 ng/ul salmon testes DNA, 50 uM zinc acetate, 200 nM TF, 25 C, 1 h; high values mean tight binding
Conditions: protein: recombinant; tags: N-terminal polyhistidine and DsRed monomer fusion (pET32a); chain copies: 2; label: CyDye5-dUTP incorporated in the synthesized complementary strand; 3' TTTTT single-stranded linker to array surface; dsDNA, one strand shown
In short: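 Binding signal is defined as the fluorescence intensity of each feature in arbitrary units, read on an Axon 4000B scanner. Transcription factors with N-terminal polyhistidine and DsRed fusions came from E. coli BL21-CodonPlus and were purified on Ni–NTA. They were incubated at 200 nM for 1 h at 25 °C on a custom Agilent array that had been made double-stranded with Cy5-dUTP, with 50 µM zinc acetate present, and the array was washed.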

Sequence | binding signal
AATACTGAATACTAGTGCAACGTCATTGAAAATTTTATCCCGGAGTCACCTAGTGCAG | 5090 fluorescence intensity (a.u.)
GCTTAATAAATTCGTCTCGCGGTTTAATGTTGGATTCTGTCGGAGTCACCTAGTGCAG | 3670 fluorescence intensity (a.u.)
GGTAGCTGATACAGGTATGCAGACGAAAGATCACACCTATCGGAGTCACCTAGTGCAG | 32500 fluorescence intensity (a.u.)
TCATCCCCTGATCGTCATCAGCATTCTCACCGTCGGCGCTCGGAGTCACCTAGTGCAG | 4690 fluorescence intensity (a.u.)
ACCTCTGGTAGCAGCAGCAGCTCGCACGCAGCTCATCGTGCGGAGTCACCTAGTGCAG | 40700 fluorescence intensity (a.u.)
TTGAACCCCGTGTACATCAACAAACCACGTGTCCATCAAGCGGAGTCACCTAGTGCAG | 6220 fluorescence intensity (a.u.)
TCCACATGCTAATTTGTGGTGTCAGATACCTGAATACTCCCGGAGTCACCTAGTGCAG | 41400 fluorescence intensity (a.u.)
TGCTACATAAGTGACACGTCAACACCACGTTGTATAAAGACGGAGTCACCTAGTGCAG | 53700 fluorescence intensity (a.u.)
GAGGGCGGTTTTGCTGATGTGGCGTTGACGTGGCGATGTTCGGAGTCACCTAGTGCAG | 27700 fluorescence intensity (a.u.)
TTGGAGTCCGTGCTGCAGCTGGCTACAGATCTGTAGCCCGCGGAGTCACCTAGTGCAG | 37600 fluorescence intensity (a.u.)
ATCCACGTGGCAATGTATTAATCCAGTCAGCAACATCTCACGGAGTCACCTAGTGCAG | 12400 fluorescence intensity (a.u.)
TGAGGATGCAAGAGAATCCTAAAAGGTAAGGCAGCATGCACGGAGTCACCTAGTGCAG | 44100 fluorescence intensity (a.u.)
TTCTACTATGTCATTCTAGTACTATATAAAACTACTATGCCGGAGTCACCTAGTGCAG | 3690 fluorescence intensity (a.u.)
TTGGCTTCTTCAACTTACGTTACCCAATGCATTATATTTGCGGAGTCACCTAGTGCAG | 4300 fluorescence intensity (a.u.)
GGCTTAAGTCAAGCTAATTTTAGATATTTATTATTTTGTGCGGAGTCACCTAGTGCAG | 3900 fluorescence intensity (a.u.)
GAGGGTTCTTGATGCGTGACCTGATGCGGGAGGCGTATTGCGGAGTCACCTAGTGCAG | 39200 fluorescence intensity (a.u.)
AACGGGGCCTCGTAGCAACAGCTCTGACGCACGTGACCTCCGGAGTCACCTAGTGCAG | 5400 fluorescence intensity (a.u.)
TTGTAAGCTCAGCCTAGATAGAGTGAAGATATTTTATTGGCGGAGTCACCTAGTGCAG | 49700 fluorescence intensity (a.u.)
CACATAAATAATAATAAAATGTGGGACCCACGTGGGCCCCCGGAGTCACCTAGTGCAG | 10400 fluorescence intensity (a.u.)
ACGACACTACCAATTGTTTGGCCTTCAATCCAAACTAGCACGGAGTCACCTAGTGCAG | 3500 fluorescence intensity (a.u.)
ATAATAAACTGAGAGGAGGATAGTAATATGTACTTAGTAACGGAGTCACCTAGTGCAG | 48400 fluorescence intensity (a.u.)

Sequence | binding signal
ACTTGATCAGCACACTCTGGTGACATGACAGCTGTAAAGTCGGAGTCACCTAGTGCAG | 4180 fluorescence intensity (a.u.)
ACTTACACAGTAATTACACCTCACTTACACCCGCTTACACCGGAGTCACCTAGTGCAG | 5410 fluorescence intensity (a.u.)
TCATAATATTATAAATTTGGACAAAGATATATCATATCACCGGAGTCACCTAGTGCAG | 3150 fluorescence intensity (a.u.)
ATGTTGACTGGACTAGCACGTGTACGCCACGTAGACCAAACGGAGTCACCTAGTGCAG | 4790 fluorescence intensity (a.u.)
TCCAATCAGACGACTATTCCTATGTTTTACAATTCTCTATCGGAGTCACCTAGTGCAG | 51200 fluorescence intensity (a.u.)
CTCATCGTCCTCCACGTGTCCACCCATACACGTGTCGCCACGGAGTCACCTAGTGCAG | 29800 fluorescence intensity (a.u.)
AAGTAGTGTCTATGGTGCCATGTCAATAGGACATCATAATCGGAGTCACCTAGTGCAG | 3920 fluorescence intensity (a.u.)
GCACAGGCTTGACACCAGTCGAGCCGAGCCGAAACCCCGTCGGAGTCACCTAGTGCAG | 3270 fluorescence intensity (a.u.)
CAAGAATGTACTGAGTACGTCTCAATCCACGTGTTTGAGCCGGAGTCACCTAGTGCAG | 4960 fluorescence intensity (a.u.)
ATGACGTGACATTGACGTGGCGCTTACGTGGCAATTCGACCGGAGTCACCTAGTGCAG | 25600 fluorescence intensity (a.u.)
TTTAGCTCTCGTCGATGTGGTGTTTGTTGGGTTTTCCCTTCGGAGTCACCTAGTGCAG | 3670 fluorescence intensity (a.u.)
GCGGTTTCCTAGTTGACTGACCAAACAATTCATATATATTCGGAGTCACCTAGTGCAG | 6140 fluorescence intensity (a.u.)
GTGGTGTTACGCTACTCGTGCAGTAGTGCCTCATCATGGGCGGAGTCACCTAGTGCAG | 3500 fluorescence intensity (a.u.)
CGGTGGCGGGAACATGTGGGCGGTGGCAGGAGTGCAGGTGCGGAGTCACCTAGTGCAG | 3810 fluorescence intensity (a.u.)
TGGCATTGACGTGGCGCTTACGTGGCATTATATCTTGAAACGGAGTCACCTAGTGCAG | 33400 fluorescence intensity (a.u.)
ACCATATGACTTATATATCTGTCGTCAGCTCATTTCTATGCGGAGTCACCTAGTGCAG | 7290 fluorescence intensity (a.u.)
TTTTAATCCGAGTTTCAGACCACGATGGCCATTTGTTTCGCGGAGTCACCTAGTGCAG | 3460 fluorescence intensity (a.u.)
CTGTTATCTTTCAATAAACCAAGGGAATTTTAGTTTGTTCCGGAGTCACCTAGTGCAG | 33200 fluorescence intensity (a.u.)
GACCTCGCGAACAGCCCACACGTACGTTACTGACGCCATACGGAGTCACCTAGTGCAG | 4360 fluorescence intensity (a.u.)
CGCACGATGATCATGTGTTGGTGTTGGCATGCAATGCAACCGGAGTCACCTAGTGCAG | 3780 fluorescence intensity (a.u.)
TAAAACAAGTCATAATAAAATAAATAGTAATTAAAATTCTCGGAGTCACCTAGTGCAG | 29200 fluorescence intensity (a.u.)
